Measured values reported in PubChem BioAssay (NCATS).
Results filed as inconclusive are left out. Activity calls are given as the source filed them. The call rests on the fitted dose curve; in most records, active means well fitted inhibition curve with a large enough effect; inconclusive means small, poorly fitted or top-dose-only effect; inactive means flat fitted curve, though single readings scatter.

What was measured:
[1] = test system: CRL-7250; assay: Cytotoxic Profiling of Annotated Libraries Using Quantitative High-Throughput Screening (AID 1296008); conditions: Five cell lines viability, CellTiter-Glo ATP luminescence, 48-72 h; max response: stronger effect = lower value; further: potency means the concentration at half of the fitted maximal effect; on max response: on the % scale 0 is the no-effect control and ±100 the full control effect
Summary of the method: (§1)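 Cytotoxicity was measured as CellTiter-Glo ATP luminescence, read after 10 min at room temperature. Compound treatment of the cells lasted 48 or 72 hr at 37 degrees Celsius in a qHTS format.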

[2] = test system: HEK293; assay: as above; conditions: Five cell lines viability, CellTiter-Glo ATP luminescence, 48-72 h; max response: stronger effect = lower value
Summary of the method: as §1

[3] = test system: HaCat; assay: as above; conditions: Five cell lines viability, CellTiter-Glo ATP luminescence, 48-72 h; max response: stronger effect = lower value
Summary of the method: as §1

[4] = test system: NIH3T3; assay: as above; conditions: Five cell lines viability, CellTiter-Glo ATP luminescence, 48-72 h; max response: stronger effect = lower value
Summary of the method: as §1

[5] = test system: HEK293T; assay: qHTS assay to identify novel small-molecules to repurpose for Merkel cell carcinoma treatment (AID 1296009); conditions: MCC and control cell lines, CellTiter-Glo viability, 72 h; at 44.8 µM (top of the series)
Summary of the method: (§2)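 72 hr, 37 degree celsius; NPC 8-pt / MIPE 11-pt dose response; compound pinned in DMSO; CellTiter-Glo, 10 min RT, luminescence; normalized to no-cell and DMSO controls.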

[6] = test system: KB-3-1; assay: Cytotoxic Profiling of Annotated Libraries Using Quantitative High-Throughput Screening (AID 1296008); conditions: Five cell lines viability, CellTiter-Glo ATP luminescence, 48-72 h; max response: stronger effect = lower value; further: potency means the concentration at half of the fitted maximal effect; on max response: on the % scale 0 is the no-effect control and ±100 the full control effect
Summary of the method: as §1

[7] = test system: HACAT; assay: qHTS assay to identify novel small-molecules to repurpose for Merkel cell carcinoma treatment (AID 1296009); conditions: MCC and control cell lines, CellTiter-Glo viability, 72 h; at 44.8 µM (top of the series) unless noted
Summary of the method: as §2

[8] = test system: TAB165; assay: qHTS profiling for inhibitors of Plasmodium falciparum proliferation (AID 504749); further: potency means the concentration at half of the fitted maximal effect; conditions: P. falciparum in erythrocytes, SYBR Green DNA, 72 h; series mostly up to 28.7 µM
Summary of the method: (§3)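 Infected RBCs, 0.3% parasitemia/2.5% Hct final; cpd 72 h, 37 C, 5% CO2; lysis buffer with saponin/triton/SYBR Green I, o/n RT dark; FI 485/535; norm. to artemisinin (0.29 uM) and DMSO.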

[9] = test system: W2; assay: as above; conditions: P. falciparum in erythrocytes, SYBR Green DNA, 72 h; series mostly up to 28.7 µM
Summary of the method: as §3
Further: nearly all actives have a fitted effect of over 60% in size.

O=C(CCCCl)c1ccc(F)cc1
inactive: max response [1] 0.989% | outcome [2] | max response [3] 4.12% | max response [4] -0.659% | outcome [5]

Cc1nc2ccccc2c(=O)n1-c1ccccc1Cl
inactive: max response [1] -16.7% | max response [3] -9.75% | max response [6] -1.49%

CCOC(C(=O)OCCN(C)C)(c1ccccc1)c1ccccc1
inactive: max response [2] -2.86%

CC1=C2[C@H]3OC(=O)[C@@H](C)[C@@H]3CC[C@@]2(C)C=CC1=O
inactive: max response [2] -1.89% | outcome [3] | max response [6] 27.1% | max response [4] -1.04% | outcome [7]

C[C@H]1C(=O)O[C@@H]2CCN3CC=C(COC(=O)[C@](C)(O)[C@]1(C)O)[C@H]23
inactive: Potency [8] | Potency [9] | max response [1] -23.7% | outcome [3] | max response [6] -11.3% | max response [4] -4.3% | outcome [7]

CCC1(CC)C(=O)NC(=O)NC1=O
inactive: Potency [8] | max response [1] -2.88% | outcome [3] | max response [6] -1.45% | outcome [4] | outcome [7]

C=CC[C@]1(O)CC[C@H]2[C@@H]3CCC4=CC(=O)CCC4=C3C=C[C@@]21C
inactive: max response [3] 1.64% | max response [6] -5.35%
active: Potency [2] 11.9 µM

CN1CCc2cc(Cl)c(O)cc2[C@H]2c3ccccc3CC[C@@H]21
active: Potency [9] 4.78 µM
inactive: max response [1] -3.76% | outcome [3] | max response [6] 18% | max response [4] -2.57% | outcome [7]

Cc1ncc2n1-c1ccc(Cl)cc1C(c1ccccc1F)=NC2
inactive: Potency [8] | Potency [9] | max response [2] -4.93% | outcome [3] | max response [6] -24.4% | max response [4] -10.5% | outcome [7]

C[C@]12C=CC(=O)C=C1CC[C@@H]1[C@@H]2CC[C@@]2(C)[C@H]1CC[C@]2(C)O
inactive: Potency [8] | Potency [9] | max response [1] -25.8% | max response [3] -43.5% | max response [6] -13.2% | max response [4] -13.6%

CC(Cc1ccccc1)NCc1ccccc1Cl (centres undefined)
active: Potency [9] 5.36 µM
inactive: max response [1] -20.3% | max response [3] -41.8% | max response [6] -8.17% | max response [4] -14.1%

N#Cc1nn(-c2c(Cl)cc(C(F)(F)F)cc2Cl)c(N)c1S(=O)C(F)(F)F (centres undefined)
active: Potency [8] 6.31 µM
inactive: max response [1] -17% | max response [3] -11.3% | max response [6] -1.94%

Nc1ccc(N)cc1
active: Potency [9] 3.79 µM
inactive: max response [1] -4.93% | outcome [3] | max response [6] -3.68% | max response [4] -12% | outcome [7]
